Reference: the supplement of paper PMC3545927
Some of the results follow. The hit rate among all sequences tested is not known here.

Target: furin, P09958
Assay: furin cleavage Z-score vs untreated control; higher = more cleavage, active = 3.5 or more, inactive = 1 or less, 8 variable residues between constant flanks
Summary of the method: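 Reactions of 0.01 ml ran for 7.5, 15 or 30 min in 50 mM HEPES pH 7.5 with CaCl2 and NaCl, at 1:10 enzyme:substrate. In them, purified furin acted on bead-held 8-mer peptides fused to a cDNA oligonucleotide. The cleavage Z-score was obtained by lowess-adjusting log sequencing counts of released DNA against furin-free reactions and scaling by median absolute deviation.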

Chain of furin, P09958 (P09958 whole entry): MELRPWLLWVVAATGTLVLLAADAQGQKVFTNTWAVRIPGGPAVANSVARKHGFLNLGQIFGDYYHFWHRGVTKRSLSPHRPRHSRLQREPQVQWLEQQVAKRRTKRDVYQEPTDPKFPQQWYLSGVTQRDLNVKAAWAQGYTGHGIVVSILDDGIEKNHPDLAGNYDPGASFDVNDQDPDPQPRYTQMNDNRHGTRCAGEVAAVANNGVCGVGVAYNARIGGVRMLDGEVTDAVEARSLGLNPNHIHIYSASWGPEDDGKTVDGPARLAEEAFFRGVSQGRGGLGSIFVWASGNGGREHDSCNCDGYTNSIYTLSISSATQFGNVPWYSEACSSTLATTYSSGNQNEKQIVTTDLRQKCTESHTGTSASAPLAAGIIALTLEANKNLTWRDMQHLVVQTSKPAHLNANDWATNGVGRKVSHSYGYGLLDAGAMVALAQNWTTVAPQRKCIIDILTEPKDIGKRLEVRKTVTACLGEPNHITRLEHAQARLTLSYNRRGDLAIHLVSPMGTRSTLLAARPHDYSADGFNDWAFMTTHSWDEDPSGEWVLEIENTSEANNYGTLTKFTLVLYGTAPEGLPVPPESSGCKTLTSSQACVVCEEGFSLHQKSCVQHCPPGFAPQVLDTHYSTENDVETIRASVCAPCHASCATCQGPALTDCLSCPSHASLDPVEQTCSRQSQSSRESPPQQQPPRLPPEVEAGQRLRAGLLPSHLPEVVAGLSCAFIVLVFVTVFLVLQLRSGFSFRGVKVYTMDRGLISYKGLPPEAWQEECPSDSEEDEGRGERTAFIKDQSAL

Row | Sequence | furin cleavage Z-score (7.5 min) | furin cleavage Z-score (15 min) | furin cleavage Z-score (30 min)
1 | CADMMMNWSPAGNASASA [HC321] | -1.68 (inactive) | -0.337 (inactive) | -0.211 (inactive)
2 | CANRLIAFASAGNASASA [HC1119] | 0.982 (inactive) | 0.0869 (inactive) | 0.661 (inactive)
3 | CAPYYKRYISAGNASASA [HC577] | -0.596 (inactive) | 1.03 | 0.43 (inactive)
4 | CAEVPCHRCSAGNASASA [HC2400] | -0.164 (inactive) | 1.15 | 0.38 (inactive)
5 | CAGDIRVRRLAGNASASA [FS-423] | 3.94 (active) | 5.14 (active) | 6.57 (active)
6 | CAACIRKRRLAGNASASA [FS-1582] | 8.2 (active) | 8.28 (active) | 8.96 (active)
7 | CANLSRNRRLAGNASASA [FS-697] | 2.54 | 6.24 (active) | 6.91 (active)
8 | CAKRAAVRRLAGNASASA [FS-1134] | -0.242 (inactive) | -0.206 (inactive) | 1.42
9 | CAEGHRPRRPAGNASASA [FS-412] | -0.592 (inactive) | -1.65 (inactive) | -2.58 (inactive)
10 | CAARHRPRRLAGNASASA [FS-1307] | 8.25 (active) | 10.2 (active) | 9.03 (active)
11 | CAAEAAGRRLAGNASASA [HC1252] | -0.023 (inactive) | -0.0869 (inactive) | -1.21 (inactive)
12 | CAAWYLKGKWAGNASASA [HC548] | -0.848 (inactive) | -0.178 (inactive) | -0.813 (inactive)
13 | CAHSAKSKFGAGNASASA [HC1418] | -0.464 (inactive) | -0.415 (inactive) | -0.702 (inactive)
14 | CAVVCCSMSKAGNASASA [HC2094] | -0.242 (inactive) | -0.54 (inactive) | -1.3 (inactive)
15 | CAHGAGTRTIAGNASASA [HC702] | 1.09 | 1.35 | -2.29 (inactive)
16 | CAALSRPRRLAGNASASA [FS-749] | 2.43 | 5.44 (active) | 2.14
17 | CAEVPCHRPVAGNASASA [HC2410] | 0.723 (inactive) | -0.406 (inactive) | -0.356 (inactive)
18 | CARSSRSGSSAGNASASA [FS-3096] | -0.25 (inactive) | -0.36 (inactive) | -1.33 (inactive)
19 | CASSGRPRRSAGNASASA [FS-507] | 10.4 (active) | 9.27 (active) | 7.66 (active)
20 | CAVDSRPRRSAGNASASA [FS-887] | 9.24 (active) | 9.17 (active) | 9.61 (active)
21 | CASSGRSFRSAGNASASA [FS-146] | 0.572 (inactive) | 0.748 (inactive) | 1.78
22 | CARESRPRRQAGNASASA [FS-1395] | 8.96 (active) | 9.39 (active) | 6.91 (active)

Row | Sequence | furin cleavage Z-score (7.5 min) | furin cleavage Z-score (15 min) | furin cleavage Z-score (30 min)
23 | CARSSRPRRSAGNASASA [FS-1163] | 10.4 (active) | 11 (active) | 6.76 (active)
24 | CASSGCPERLAGNASASA [HC385] | -0.122 (inactive) | -0.598 (inactive) | 0.353 (inactive)
25 | CAKPQRPRRPAGNASASA [FS-1133] | -0.333 (inactive) | 0.223 (inactive) | 1.52
26 | CAQAETAGARAGNASASA [HC828] | -0.329 (inactive) | 0.716 (inactive) | -1.08 (inactive)
27 | CADTAACGDIAGNASASA [HC655] | 0.349 (inactive) | -0.867 (inactive) | 1
28 | CAQGWGPISYAGNASASA [HC394] | 1.47 | 0.693 (inactive) | 0.999 (inactive)
29 | CASEPAPSGCAGNASASA [HC1345] | -2.17 (inactive) | 0.166 (inactive) | -1.95 (inactive)
30 | CATTPCPGSWAGNASASA [HC80] | 0.174 (inactive) | -1.3 (inactive) | -1.39 (inactive)
31 | CAEFTTPCSGAGNASASA [HC1967] | -0.433 (inactive) | -0.681 (inactive) | -0.377 (inactive)
32 | CATTPCSGSHAGNASASA [HC1935] | -1.54 (inactive) | -0.464 (inactive) | -0.211 (inactive)
33 | CAAFSLHSYSAGNASASA [HC1606] | 0.00727 (inactive) | -0.749 (inactive) | -0.113 (inactive)
34 | CAQTPCSGSWAGNASASA [HC1842] | -1.2 (inactive) | -0.187 (inactive) | -0.763 (inactive)
35 | CARVSRSVRKAGNASASA [FS-293] | 2.18 | 4.8 (active) | 5.93 (active)
36 | CARFGRFWKKAGNASASA [FS-2921] | -0.769 (inactive) | 0.759 (inactive) | -0.706 (inactive)
37 | CARVLRSDGKAGNASASA [FS-2102] | 1.54 | -0.134 (inactive) | 1.59
38 | CACQQRFKRKAGNASASA [FS-1516] | 9.6 (active) | 8.5 (active) | 7.56 (active)
39 | CARVSRLAGRAGNASASA [FS-3126] | -0.719 (inactive) | -0.0593 (inactive) | -1.13 (inactive)
40 | CAAAFRFKRKAGNASASA [FS-1109] | 9.75 (active) | 11.5 (active) | 9.51 (active)
41 | CADVFVLNNTAGNASASA [HC428] | 0.596 (inactive) | 0.292 (inactive) | 1.32
42 | CAEFVTSTWVAGNASASA [HC2167] | 0.46 (inactive) | -0.556 (inactive) | 1.32
43 | CASTRCSAHLAGNASASA [HC2513] | -0.269 (inactive) | 0.477 (inactive) | 0.507 (inactive)
